We go through 36 compounds from PubChem BioAssay.

This assay can be described thus: probe aInhba binding on compound microarray – biochemical, small-molecule microarray, 635/667 nm fluorescence, primary screen (AID 1148).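 Further: score merges 667nm spot fluorescence with signal-to-noise for antibody binding to printed compounds.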 As to conditions: higher = more signal.
In turn, `CO[C@H]1COC(=O)[C@H](CCSC)NC(=O)CC=C[C@@H](C)[C@H](OC)COC(=O)[C@@H](OCc2ccccc2)C=C[C@@H]1C` showed a composite z-score of -0.101. With `COC(=O)[C@H](C)NC(=O)CCC1CC(OC(=O)NCCc2ccc(F)cc2)CC2(CCCC(COC(=O)NCCc3ccccc3OC)O2)O1` (stereo partly specified) the figure was -0.343. With `CC(C)CN1CCc2nc(-c3ccccc3)c3c(c2C1)CO[C@@H](C)C3` the figure was 0.115; with `CC(C)[C@@H](OCc1ccccc1)[C@H](C)CON=C1[C@H]2CCn3c(=O)n(-c4ccccc4)c(=O)n3[C@H]2[C@H](O)[C@@H]2O[C@H]12`, -0.128. The value for `CON=C(C)CCN1CCc2nc(-c3ccccc3)c(-c3ccccc3)cc2C1` was -0.05; that for `COc1ccc(OC[C@H]2CN3[C@@H](CC[C@@H](C)[C@@H]3c3ccc(Br)cc3)C(=O)O2)cc1` was -0.2; that for `O=C(NN=C1C[C@@H](O)[C@@H](O)[C@@H]2[C@@H]3C(=O)N(c4ccc(F)cc4F)C(=O)[C@@H]3CC[C@H]12)OCc1ccccc1` was -0.101. `COC(=O)[C@H](C)NC(=O)CCC1CC(OC(=O)NCc2cccc3ccccc23)CC2(CCCC(COC(=O)NCc3ccccc3)O2)O1` (stereo partly specified) yielded a composite z-score of 0.0901. The value for `O=C1C2=CC[C@H]3C(=O)N(C4CCCCC4)C(=O)[C@H]3[C@H]2[C@H](O)[C@@H]2O[C@H]12` was -0.183.

`C#CCCCON=C1C[C@@H](O)[C@@H](O)[C@@H]2[C@@H]3C(=O)N(C[C@@H]4CCCO4)C(=O)[C@@H]3CC[C@H]12` returned a composite z-score of -0.128.

Consider `O=C1[C@H]2CCn3c(=O)n(-c4ccccc4)c(=O)n3[C@H]2[C@H](O)[C@@H]2O[C@H]12`, for which the composite z-score was -0.272. With `CC(=O)OC[C@H]1O[C@H](CC=NOCC[C@@H]2C=C[C@H](OC(C)=O)[C@@H](COC(C)=O)O2)C=C[C@@H]1OC(C)=O` the figure was -0.0471; with `CCCNC(=O)OC[C@H]1O[C@H](CCON=C[C@@H](C)[C@H](OCc2ccccc2)C(C)C)C=C[C@@H]1Oc1ccc(OC)cc1`, -0.104. The value for `CC(CCC(=O)OC[C@H]1O[C@H](C#Cc2ccccc2)C=C[C@@H]1Oc1ccc(C)cc1)=NOC(C)CN1CCCCc2nc(C)c(C)cc21` (stereo partly specified) was -0.246; that for `CCN1C(=O)[C@H]2[C@H]3[C@H](O)[C@H](O)CC(=NNC(=O)OCc4ccccc4)[C@H]3CC[C@H]2C1=O` was -0.0719. `CO[C@@H](C(C)C)[C@@H](C)C1OC(=O)CC1O` (stereo partly specified) registered a composite z-score of -0.158. With `CC(C)=NOC(C)CN1CCCc2nc(C)c(C)cc21` (stereo unspecified) the figure was 0.0074; with `CO[C@@H]1[C@H](O)CO[C@H]1C=Cc1ccccc1`, -0.182; with `COc1ccc(O[C@H]2C=C[C@@H](C#Cc3ccccc3)O[C@@H]2CO)cc1`, -0.182. With `CC(CCC(=O)OC[C@H]1O[C@H](C#Cc2ccccc2)C=C[C@@H]1Oc1ccc(C)cc1)=NOC[C@@H](C)[C@H](OCc1ccccc1)C(C)C` the figure was -0.128. The value for `CC(CCN1CCc2nc(-c3ccccc3)c(-c3ccccc3)cc2C1)=NOC(C)CN1CCCc2nc(C)c(C)cc21` (stereo unspecified) was 0.0785; that for `CCOC(=O)[C@H](CC(C)C)NC(=O)CCC1CC(OC(=O)NCc2ccc3c(c2)OCO3)CC2(CCCC(COC(=O)NCCc3ccc(Cl)cc3)O2)O1` (stereo partly specified) was -0.089; that for `CC(=O)OC[C@H]1O[C@@H](ON=C(C)CCC(=O)OC[C@H]2O[C@H](C#Cc3ccccc3)C=C[C@@H]2Oc2ccc(C)cc2)[C@H](OC(C)=O)[C@@H](OC(C)=O)[C@@H]1OC(C)=O` was -0.082. `CC(C)CON=C1C[C@@H](O)[C@@H](O)[C@@H]2[C@@H]3C(=O)N(c4ccc(F)cc4F)C(=O)[C@@H]3CC[C@@H]12` showed a composite z-score of -0.0719. The value for `CCOC(=O)CCN1C(=O)[C@H]2[C@H]3[C@H](O)[C@H](O)CC(=NO[C@@H]4O[C@H](CO)[C@@H](O)[C@H](O)[C@H]4O)[C@H]3CC[C@H]2C1=O` was -0.05; that for `CCOC(=O)[C@H](Cc1ccccc1)NC(=O)CCC1CC(OC(=O)NCc2cccc3ccccc23)CC2(CCCC(COC(=O)NCCc3ccc(Cl)cc3)O2)O1` (stereo partly specified) was -0.223; that for `CCN1C(=O)[C@H]2[C@H]3[C@H](O)[C@H](O)CC(=NOC[C@@H](O)COCc4ccco4)[C@H]3CC[C@H]2C1=O` was -0.241. With `C#CCCCON=C1C[C@@H](O)[C@@H](O)[C@@H]2[C@@H]3C(=O)N(C4CCCCC4)C(=O)[C@@H]3CC[C@@H]12` the figure was -0.286; with `COC(=O)[C@H](CCSC)NC(=O)CC=C[C@@H](C)CO`, -0.128. On to `CCc1cc2c(nc1CC)CCN(CCC(C)=NO[C@@H]1O[C@H](COC(C)=O)[C@@H](OC(C)=O)[C@H](OC(C)=O)[C@H]1OC(C)=O)C2`, for which the composite z-score was -0.089. With `CO[C@H]1COC(=O)[C@H](C)COC(=O)[C@H](C)NC(=O)CC=C[C@H]1C` the figure was -0.0762; with `COC(=O)[C@H](C)NC(=O)CCC1CC(OC(=O)NCc2ccc3c(c2)OCO3)CC2(CCCC(COC(=O)NCCCN3CCCC3=O)O2)O1` (stereo partly specified), 0.111.

Turning to `COc1ccc(COC(=O)NN=C2C[C@@H](O)[C@@H](O)[C@@H]3[C@@H]4C(=O)N(C[C@@H]5CCCO5)C(=O)[C@@H]4CC[C@@H]23)cc1`, the composite z-score was -0.15. With `COc1ccc(COC(=O)NN=C2C[C@@H](O)[C@@H](O)[C@@H]3[C@@H]4C(=O)N(C(C)(C)C)C(=O)[C@@H]4CC[C@@H]23)cc1` the figure was 0.0086. With `CCOC(=O)[C@H](CC(C)C)NC(=O)CCC1CC(OC(=O)NCc2ccc3c(c2)OCO3)CC2(CCCC(COC(=O)NCc3ccccc3)O2)O1` (stereo partly specified) the figure was 0.0712. The compound `CC(C)[C@H](NC(=O)OC(C)(C)C)[C@@H](O)CC(=O)C(C)(C)C` gave a composite z-score of -0.148.
